This excerpt belongs to a sample that is enriched for hits.
FECH block: inhibitors of human ferrochelatase, primary screen, biochemical, purified FECH, Ni-mesoporphyrin absorbance | Ferrochelatase, mitochondrial (Homo sapiens), P22830 | Ni-mesoporphyrin absorbance 550 nm | calls only at 10 µM (by protocol) | hit rate 3.3% among 20,000 | AID 1671448, 2021;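 active = enzyme reaction rate more than 3 SD below the solvent-only control wells on the same plate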;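 note: lower slope than DMSO wells means FECH inhibition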
Target sequence (P22830 whole entry, looked up): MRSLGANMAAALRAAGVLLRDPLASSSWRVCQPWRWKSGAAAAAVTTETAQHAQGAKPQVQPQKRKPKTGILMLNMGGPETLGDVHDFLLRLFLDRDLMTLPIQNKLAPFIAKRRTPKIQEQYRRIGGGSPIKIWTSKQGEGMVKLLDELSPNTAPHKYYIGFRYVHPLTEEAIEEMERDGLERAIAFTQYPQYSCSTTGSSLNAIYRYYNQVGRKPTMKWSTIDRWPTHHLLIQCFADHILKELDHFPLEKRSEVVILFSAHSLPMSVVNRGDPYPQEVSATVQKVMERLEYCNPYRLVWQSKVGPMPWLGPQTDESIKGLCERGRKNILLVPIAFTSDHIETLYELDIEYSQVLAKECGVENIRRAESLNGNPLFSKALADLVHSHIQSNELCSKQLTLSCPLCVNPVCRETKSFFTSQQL
Of the large screens only hits and unclear results are named; the others gave an inactive call.

CCC1CN(C(=O)c2cnc3ccnn3c2C)CCC(=O)N1Cc1ccccc1 (configuration not stated)	none
Cc1cccc(NS(=O)(=O)c2cc(C(=O)N3CCCC3)cs2)c1C	FECH block active
CCN1CCN(C(=O)CN2C(=O)C3CCCCN3c3ccc(C(=O)N(C)C)cc32)CC1 (configuration not stated)	none
Cc1n[nH]c(C)c1CC(=O)NC1CCC(n2cnnc2)CC1 (configuration not stated)	none
CCOC(=O)N1CCC(NCc2nc(CC)cs2)CC1	none
COc1cccc(NC(=O)CN2CCCN(Cc3cccc(C)c3)S2(=O)=O)c1	FECH block active
Cc1c(Cl)cccc1NCc1nc2nc(C(C)C)cc(=O)n2[nH]1	FECH block active
COc1ccc(N2C(=O)CCS2(=O)=O)cc1S(=O)(=O)Nc1cccc(NC(C)=O)c1	none
O=C(Nc1ccc2ncsc2c1)c1cccc(CN2CCCC(O)C2)c1 (configuration not stated)	FECH block active
CCCc1cc(=O)n2[nH]c(CNc3ccccc3OC)nc2n1	FECH block active
Cc1ccc(S(=O)(=O)NCCn2c(-c3ccc(F)cc3)nc3cccnc32)c(C)c1	none
O=C(CN1CCN(Cc2ccc(F)cc2)S1(=O)=O)Nc1cccc(F)c1	none
O=c1c2c(nc3nc(CNc4ccc(Cl)cc4)[nH]n13)CCC2	FECH block active
CC(C)CC(=O)Nc1nc2n(n1)C(c1ccc(Cl)cc1)C=C(c1ccc(Cl)cc1)N2 (configuration not stated)	FECH block active
NS(=O)(=O)c1ccc(NC(=O)c2cc3c([nH]c2=O)CCCC3=O)cc1	none
COc1ccccc1CNc1nc2nc(CN3CCN(c4ccccc4)CC3)cc(=O)n2[nH]1	none
Cc1nnsc1CN(C)C(=O)c1ccccc1NCC(=O)O	none
Cc1[nH]c2c(C(=O)N3CC[C@H](O)C[C@@H]3C(=O)O)cccc2c1C	none
Cc1ccc(CN2CCCN(Cc3c(F)cccc3Cl)S2(=O)=O)cc1	FECH block active
CCOc1ccc(Nc2nc(N3CCCC3)nc3c2cnn3-c2ccccc2)cc1	none
CC(C)c1cc(NCc2ccccc2)n2nc(-c3cccnc3)nc2n1	none
Cc1noc(C)c1CN(C)C(=O)c1cc(C(C)C)n2ncnc2n1	none
COC(=O)[C@H]1C[C@@H](O)CCN1C(=O)CSc1ccccn1	none
O=c1cc(CNc2ccccc2F)nc2nc(NCc3ccccc3)[nH]n12	none
CCOc1ccc(NC(=O)Cc2csc(NC(=O)Nc3ccccc3OC)n2)cc1	none
CCn1cc(Cn2cc(CC(C)c3ccccc3)nn2)cn1 (configuration not stated)	none
CSc1nc(-c2ccccc2)c(C#N)c(N2CCN(c3ccccc3)CC2)n1	none
Cc1cccc(CN2CCCN(CC(=O)Nc3ccc(C)cc3C)S2(=O)=O)c1	FECH block active
Cc1c(C(=O)N2CCN(C)C3(CCN(C)CC3)C2)sc2ccccc12	none
Cc1ccc(NCc2cc(=O)n3[nH]c(-c4ccccc4C)nc3n2)cc1	FECH block active
CN(C)C(=O)c1ccc(S(=O)(=O)NC2CCCCC2)s1	none
Cc1ccc(C)c(CN2CC(=O)N(Cc3cccc(C(F)(F)F)c3)c3ccccc3S2(=O)=O)c1	none
Cc1nnc(SCC(=O)N(Cc2ccc3c(c2)OCO3)C2CC2)s1	none
CO[C@H]1CN(C(C)C)C[C@@H]1NC(=O)c1cccc(NCc2ccccn2)c1C	none
NS(=O)(=O)c1ccc(NC(=O)CSc2nc3c(c(=O)[nH]2)CCC3)cc1	none
CCn1ccnc1CN(C)CC(=O)Nc1ccc(Cl)cc1F	none
COCC(c1ccccn1)N(C)C(=O)CSc1nnc(C)s1 (configuration not stated)	none
CCc1ccccc1NCc1cc(=O)n2[nH]c(-c3ccccc3C)nc2n1	none
Cc1ccc(C2=CC(c3c(F)cccc3Cl)n3nc(NS(=O)(=O)c4ccccc4)nc3N2)cc1 (configuration not stated)	none
COc1cccc(N2C(=O)N(Cc3ccc(C(C)(C)C)cc3)c3ccccc3S2(=O)=O)c1	none
COc1cccc(NC(=O)CN2CCCN(Cc3cccc(F)c3)S2(=O)=O)c1	none
O=c1c2c(nc3nc(CNc4ccccc4Cl)[nH]n13)CCC2	none
CC(C)(C)c1ccc(-c2nc3nc(CNc4ccccc4F)cc(=O)n3[nH]2)cc1	FECH block active
CCc1ccc(S(=O)(=O)N2CCN(c3nc(C)cc(Nc4ccc(OC)cc4)n3)CC2)cc1	none
CN1CC(=O)N(CC(=O)Nc2ccc(-c3ccno3)cc2)c2ccccc2C1=O	FECH block active
CNCC(=O)NCc1nc2cccnc2n1CCOC	none
Cc1ccc(NC(=O)CN2CCN(Cc3ccc(Cl)cc3)S2(=O)=O)cc1C	none
Cc1nc(NC(=O)N2CCCN(C3CCCCC3)CC2)nn1C	none
CCCc1cnc(C)nc1N1CCN(C2Cc3ccccc3C2)CC1	none
Cc1ccc(CN2CCN(Cc3cccnc3N)CC2=O)cc1	none
CCn1c(CNS(=O)(=O)c2ccc(CC(C)C)cc2)nc2cccnc21	none
COc1ccc(-c2ccc(C(=O)N(C)CC3(C)CCN(C)C3)o2)cc1 (configuration not stated)	none
CCOC(=O)CC1=CC(=O)N(CC(=O)Nc2ccc(C)cc2)c2ccccc2N1	none
CCOC(=O)CCc1c(C)nc2nc(CNc3ccccc3OCC)[nH]n2c1=O	none
CCn1ccnc1-c1nccn1CC1CCN(Cc2ccccc2)C1 (configuration not stated)	none
Cc1cc(C)c(CN2CCCN(Cc3ccc(Cl)cc3)S2(=O)=O)c(C)c1	none
COc1ccc(C(=O)Nc2ccc(Nc3nc(C)cc(Nc4ccccc4)n3)cc2)cc1	none
COc1ccc(OC)c(CNC(=O)c2nc(N3CCCC3)c3oc4ccccc4c3n2)c1	none
O=C(CN1C(=O)c2ccccc2S1(=O)=O)Nc1ccc(Cl)cc1C(F)(F)F	none
Cc1ccccc1-c1nc2nc(CNc3cccc(C(F)(F)F)c3)cc(=O)n2[nH]1	none
Cc1ccccc1-c1cn[nH]c1C1CCN(C(=O)c2c[nH]c(=O)[nH]2)CC1	none
COc1ccc(C)cc1NC(=O)CN1C(=O)CC(c2ccc(Br)s2)=Nc2ccccc21	none
COc1ccc(Nc2nc(N3CCN(C)CC3)nc3c2cnn3-c2ccccc2)cc1	none
Cc1ccc(NC(=O)C2CCCCC2)cc1OCc1cc(=O)n2cccc(C)c2n1	FECH block active
O=c1c(Nc2ccc(F)c(Cl)c2)c(-c2ccc3c(c2)CCCC3)c1=O	none
COC(=O)c1ccccc1NC(=O)CSCc1nc(-c2ccccc2)no1	none
CC(=O)N1CCC[C@H]1c1n[nH]c(Cc2ccccc2)n1	none
Cc1cc(C)n2c(SCc3cc(=O)n4oc(C)cc4n3)nnc2n1	none
CC(=O)c1ccc(NC(=O)N2[C@H]3CCNC[C@@H]2CC3)cc1	none
CCn1cnnc1CCNC(=O)c1ccc2[nH]c3c(c2c1)CCCC3	none
CCc1nc2nc(C)[nH]n2c(=O)c1NC(=O)Nc1cccc(Cl)c1	none
